In PubChem BioAssay (Tox21):
Calls of active or inactive are those of the source. Calls come from the whole dose curve; as a rule, active = well fitted curve in the direction sought with a large enough effect in the repeat runs; inconclusive = weak or mixed curves; inactive = flat fitted curve, though single readings scatter.

Assay: qHTS assay to test for compound auto fluorescence at 590 nm (red) in HepG2 cell free culture (AID 720684)
Conditions: cell-free medium autofluorescence, red 540/590 nm; series mostly up to 46 µM; fluorescence, % of Rose Bengal: at the top concentration
Source text: U.S. Tox21 Program National Center for Advancing Translational Sciences [NCATS] NIH Chemical Genomics Center [NCGC] U.S. Environmental Protection Agency [EPA] National Institutes of Environmental Health Sciences [NIEHS] National Toxicology Program [NTP] U.S. Food and Drug Administration [FDA] Tox21 Assay Overview: Compound auto fluorescence often interferes with screening of the compound library against various biological targets and signaling pathways. Some of these compounds may have fluorophoric properties. Such properties may interfere with the assay outputs resulting in false positives and/or negatives. To decrease such complications and ensure the compound activities are relevant in terms of biological response, the Tox21 10K compound library was screened for auto fluorescence. From the fluorophores used as reporter signals in our screening assays, the auto fluorescence equivalencies of compounds against three fluorophores have been evaluated: Triamterene, Fluorescein and Rose Bengal sodium for blue, green and red fluorescence, respectively. The fluorescence intensities were measured using Excitation/Emission wavelengths at 405/460nm, 485/535nm and 540/590nm for blue, green and red labels, respectively. This assay includes the red fluorescence data.
Tox21 Assay Protocol Summary: 5 uL of culture medium (MEM containing 10% FBS) per well was dispensed into black wall/clear bottom 1536-well plates using a Multidrop Combi Dispenser (ThermoFisher Scientific, Waltham, MA). After 23 nL compound or DMSO vehicle was transferred into assay plate by a pintool work station (Kalypsys, San Diego, CA), fluorescence intensities in the assay plates were measured by an Envision (PerkinElmer, Shelton, CT) plate reader using three labels for measuring blue, green and red fluorescence at […] 460, 535 and 590nm respectively.
% is set by controls: 0 for no effect and ±100 for the full control effect.

| SMILES | fluorescence, % of Rose Bengal | outcome |
| --- | --- | --- |
| C[C@H]1CC[C@]2(NC1)O[C@H]1C[C@H]3[C@@H]4CC[C@H]5C[C@@H](O[C@@H]6O[C@H](CO)[C@H](O[C@@H]7O[C@H](CO)[C@@H](O)[C@H](O[C@@H]8OC[C@@H](O)[C@H](O)[C@H]8O)[C@H]7O[C@@H]7O[C@H](CO)[C@@H](O)[C@H](O)[C@H]7O)[C@H](O)[C@H]6O)CC[C@]5(C)[C@H]4CC[C@]3(C)[C@H]1[C@@H]2C | 0.0656% (inactive) |  |
| COc1cc(C[C@H](C)N)c(OC)cc1C | 0.211% [at 95.7 µM] (inactive) |  |
| C[C@]12CC[C@@H]3c4ccc(OC(=O)N(CCCl)CCCl)cc4CC[C@H]3[C@@H]1CC[C@@H]2OP(=O)(O)O |  | inactive |
| Cc1ccc(N(SC(F)(Cl)Cl)S(=O)(=O)N(C)C)cc1 | 0.0328% [at 91.3 µM] (inactive) |  |
| C/C=C(\CC)C(=O)NC(N)=O | 0.32% (inactive) |  |
| CN(C)CCCCCCN(C)C (tested in a mixture with another compound) | -0.018% (inactive) |  |
| CCC1C(C)=NN=C(c2ccc(OC)c(OC)c2)c2cc(OC)c(OC)cc21 (stereo not given) | 0.341% (inactive) |  |
| CN(C)[C@H](Cc1ccccc1)c1ccccc1 | 0.0188% (inactive) |  |
| C[C@@H](Cc1ccccc1)NCCC(c1ccccc1)c1ccccc1 | 0.045% [at 18.6 µM] (inactive) |  |
| C[C@]12C=CC(=O)C=C1CC[C@@H]1[C@@H]2CC[C@]2(C)OC(=O)CC[C@@H]12 | 0.0351% (inactive) |  |
| CN1c2ccccc2C(NCCCCCCC(=O)O)c2ccc(Cl)cc2S1(=O)=O (stereo not given) | -0.0003% (inactive) |  |
| CC(C)C[C@H]1C(=O)N2CCC[C@H]2[C@]2(O)O[C@](NC(=O)[C@@H]3C[C@@H]4c5cccc6[nH]cc(c56)C[C@H]4N(C)C3)(C(C)C)C(=O)N12 | 0.322% (inactive) |  |
| NCC[C@H](O)C(=O)N[C@@H]1C[C@H](N)[C@@H](O[C@H]2O[C@H](CN)[C@@H](O)[C@H](O)[C@H]2N)[C@H](O[C@@H]2O[C@H](CO)[C@@H](O)[C@H]2O)[C@H]1O | 0.0661% [at 18.6 µM] (inactive) |  |
| CC(N)Cc1ccc(O)cc1 (stereo not given) | -0.262% (inactive) |  |
| CCC1(C)CC(=O)NC(=O)C1 | -0.0165% [at 18.6 µM] (inactive) |  |
| CN1[C@H]2CC[C@@H]1[C@@H](C(=O)O)[C@@H](OC(=O)c1ccccc1)C2 |  | inactive |
| CC(=O)[C@@]1(O)CC[C@H]2[C@@H]3CCC4=CC(=O)CC[C@]4(C)C3(F)[C@@H](O)C[C@@]21C (stereo not given in full) | 0.14% (inactive) |  |
| CCCC(C)(COC(N)=O)COC(=O)NC1CC1 (stereo not given) | -0.152% (inactive) |  |
| Clc1ccccc1-c1ccccc1Cl | -0.163% [at 95.7 µM] (inactive) |  |
| C[C@@H]1[C@@H]2Cc3ccc(O)cc3[C@@]1(C)CCN2CCc1ccccc1 | -0.118% [at 91.3 µM] (inactive) |  |

| SMILES | fluorescence, % of Rose Bengal | outcome |
| --- | --- | --- |
| COC1=CC=C2[C@H]3Cc4ccc(OC)c5c4[C@@]2(CCN3C)[C@H]1O5 |  | inactive |
| CCCCCCCCCC(=O)O[C@H]1CC[C@H]2[C@@H]3CCC4=CC(=O)CC[C@]4(C)[C@H]3CC[C@]12C | -0.296% (inactive) |  |
| C=CCN(C1=NCCN1)c1c(Cl)cccc1Cl | -0.133% (inactive) |  |
| CC1(C)S[C@@H]2[C@H](N)C(=O)N2[C@H]1C(=O)O | -0.113% [at 18.6 µM] (inactive) |  |
| CNC(C)Cc1ccccc1 (stereo not given) | -0.0863% [at 91.3 µM] (inactive) |  |
| c1ccc(C2(N3CCCC3)CCCCC2)cc1 | 0.009% (inactive) |  |
| O=C1CN=C(c2ccccc2)c2cc(Cl)ccc2N1 | -0.0348% (inactive) |  |
| Cc1cccc(C(C)c2cnc[nH]2)c1C (stereo not given) | -0.129% (inactive) |  |
| F/C(COc1ccc2c(c1)[nH]c1ccccc12)=C1/CN2CCC1CC2 | 0.0054% (inactive) |  |
| CCC1(c2cnc[nH]2)Cc2ccccc2C1 |  | inactive |
| CNc1ccc(C(=O)CC(O)CCC(C)C2OC(=O)CC(O)CC(=O)CC(O)CC(O)CC(O)CC(O)CC3(O)CC(O)C(C(=O)OC)C(CC(O[C@@H]4O[C@H](C)[C@@H](O)[C@H](N)[C@@H]4O)/C=C/C=C/C=C/C=C/C=C/C=C/C=C/C2C)O3)cc1 (stereo not given in full) | 0.0003% (inactive) |  |
| CCCN1CCC[C@H](c2cccc(O)c2)C1 | 0.031% (inactive) |  |
| CCCC(C)C1(CC)C(=O)NC(=O)NC1=O (stereo not given) | -0.243% (inactive) |  |
| C[C@@H]1[C@H]2Cc3ccc(O)cc3[C@]1(C)CCN2C | 0.0773% [at 95.7 µM] (inactive) |  |
| O=C(O)/C=C/C(=O)O |  | inactive |
| O=C(O)/C=C\C(=O)O |  | inactive |
| O=c1c2ccccc2[se]n1-c1ccccc1 | -0.0017% (inactive) |  |
| O=C1CCO1 | -0.29% (inactive) |  |
| COc1cc(OC)c(OC)cc1C=O | -0.256% [at 91.3 µM] (inactive) |  |
| CC(C)(O)[C@@H]1[C@H]2OC(=O)[C@@H]1[C@]1(O)C[C@H]3O[C@]34C(=O)O[C@H]2[C@]14C |  | inactive |
